Compounds with a hit are over-represented: about 3.4% of the library has one in this group of screens.
GPR151 ag: activators of human GPR151, primary screen, cell-based, PathHunter beta-arrestin, luminescence; PathHunter beta-arrestin GPR151 cells; 650,000 tested, 1% active; G-protein coupled receptor 151 (Homo sapiens), Q8TDV0; activation, % at 11.2 µM; in the data active = activation above about 4.9%;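 note: 0% = median of compound wells and 100% = cells with positive control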
MITF inh: MITF inhibitors, primary screen, biochemical, AlphaScreen, human; Microphthalmia-associated transcription factor (Homo sapiens), O75030; inhibition, % at 2.6 µM; AlphaScreen MITF homodimerization, bead proximity signal; 650,000 tested, 0.91% active; in the data active = inhibition above about 50%;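 note: 0% = vehicle wells with protein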
Target sequence (O75030 whole entry, looked up): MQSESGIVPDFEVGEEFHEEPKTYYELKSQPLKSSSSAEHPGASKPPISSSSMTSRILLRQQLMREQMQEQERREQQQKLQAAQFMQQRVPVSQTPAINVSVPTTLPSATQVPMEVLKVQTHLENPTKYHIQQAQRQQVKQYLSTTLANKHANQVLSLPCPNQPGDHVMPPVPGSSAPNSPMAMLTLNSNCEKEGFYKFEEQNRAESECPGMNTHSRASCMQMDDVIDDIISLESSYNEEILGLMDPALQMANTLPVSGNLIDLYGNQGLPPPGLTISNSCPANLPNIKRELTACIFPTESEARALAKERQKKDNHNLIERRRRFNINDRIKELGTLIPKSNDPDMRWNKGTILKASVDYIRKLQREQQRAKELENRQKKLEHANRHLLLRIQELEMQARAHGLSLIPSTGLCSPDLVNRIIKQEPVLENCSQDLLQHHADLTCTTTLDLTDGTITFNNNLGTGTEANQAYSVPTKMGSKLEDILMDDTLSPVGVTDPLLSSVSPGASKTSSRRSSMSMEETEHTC
TEAD-YAP inh: TEAD-YAP interaction inhibition, primary screen, TEAD-YAP interaction inhibitor project, luminescence, HEK-TIYL cells; TEAD-Gal4/YAP UAS-luciferase luminescence; inhibition, % at 9.12 µM; 640,000 tested, 1.4% active; in the data active = inhibition above about 32%;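 note: 0% = median of test compound wells and 100% = reference inhibitor wells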
FBW7 activator: FBW7 E3 ligase activators, primary screen, biochemical, AlphaScreen, human; normalized activity (activation), % at 26.1 µM; 650,000 tested, 0.13% active; AlphaScreen FBW7–phospho-cyclin E peptide binding, activator screen; AID 1259310, 2017; F-box/WD repeat-containing protein 7 (Homo sapiens), Q969H0; in the data active = normalized activity above about 1.9%;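 note: purified mutant Fbw7 with reduced substrate affinity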
Active calls of the source: *.

SMILES	GPR151 ag	MITF inh	TEAD-YAP inh	FBW7 activator
COCC(=O)n1nc(NCc2ccc(OC)cc2)nc1NCc1ccc(OC)cc1	3	-16	4	0
COc1ccc(NC(=O)c2cc3cccc(OC)c3oc2=O)cc1	0	15	-18	0
O=C1C=CC2=C3c4cc(O)c(O)cc4CC3(O)COC2=C1O (stereo unspecified)	-1	92*	-16	0
O=C(NCc1nc(NCCCc2ccccc2)c2ccccc2n1)c1ccoc1	-1	-1	8	0
CN1CCC(=NNC(=O)C2COc3ccccc3O2)CC1 (stereo unspecified)	0	-2	38*	0
O=C(Nc1ccc(Br)cc1C(=O)c1ccccc1)c1ccc(Nc2nc(-c3ccccc3)c3cc(Cl)ccc3n2)cc1	2	14	-10	0
Cc1cc(NCCc2ccc(O)cc2)nc(Nc2ccc(-n3ccnc3)cc2)n1	3	5	42*	0
CCNc1nc(OC)nc(Oc2ccc(=O)n(-c3ccccc3)n2)n1	0	0	3	0
COc1cccc(-n2c(C)cc(/C=C3/C(=N)N4OC(C)=CC4=NC3=O)c2C)c1	-1	2	57*	0
OCCC1CCCCN1c1ccnc2c(-c3ccccc3)cnn12 (stereo unspecified)	0	9	89*	0
COc1cccc(N2C(=O)NC(=O)/C(=C/c3ccc([N+](=O)[O-])o3)C2=O)c1	-2	67*	-7	0
Cc1ccc(-c2nc(-c3ccccn3)no2)c(Cl)c1	-11	7	98*	0
COC(=O)c1sccc1NC(=O)Cn1c(-c2nonc2N)nc2ccccc21	1	-8	50*	0
CC(C)N(CCNc1nc(Nc2ccccn2)nc2c1ncn2C(C)C)C(C)C	0	-1	43*	0
Cc1[nH]n(-c2ccc([N+](=O)[O-])cc2)c(=O)c1C=NC1CCCC1	-6	6	-55	0
Cc1ccccc1NC(=O)c1cccc(NC(=O)c2ccc([N+](=O)[O-])cc2C(=O)O)c1	-1	-2	-6	0
COc1ccc(OC)c(NS(=O)(=O)c2ccc3[nH]c4c(c3c2)CCCC4)c1	2	-2	35*	0
CC[C@@]1([C@@H]2O[C@@H]([C@H]3O[C@@](O)(CO)[C@H](C)C[C@@H]3C)C[C@@H]2C)CC[C@H]([C@]2(C)CC[C@]3(C[C@H](O)[C@@H](C)[C@@H]([C@@H](C)[C@@H](OC)[C@H](C)C(=O)O)O3)O2)O1	0	16	79*	0
COC(=O)Cn1cc(/C=C(/C#N)C(=O)Nc2ccccc2)c2ccccc21	0	2	2	0
CN(C)CCNc1ccnc2c(-c3cccc(C(N)=O)c3)cnn12	-1	3	57*	0
COc1ccc(C(=O)c2ccc(OC)c(OC)c2)cc1OC	-1	1	5	0
Cc1cc(I)ccc1NC(=O)Nc1ccc(F)cc1	0	-4	5	0
Oc1cccc(-c2nc3ccccc3s2)c1	-4	-5	92*	0
O=[N+]([O-])c1ccc(OCCCNCc2ccco2)cc1	0	32	-4	0
CC(=O)Nc1ccc(Nc2nc(Nc3ccc(-n4ccnc4)cc3)nc3c2ncn3-c2ccccc2)cc1	2	10	52*	0
SMILES	GPR151 ag	MITF inh	TEAD-YAP inh	FBW7 activator
CCOC(=O)N1CCN(S(=O)(=O)c2cc(Cl)ccc2OCC)CC1	4	-24	-4	0
O=C(CC1CCCC1)NCCn1nc(-c2cccs2)ccc1=O	0	14	-3	0
Cc1ccc(-n2c3c(cc(C(=O)Nc4cccc(F)c4)c2=O)C(=O)CCC3)cc1	-1	2	-1	0
Cc1ccc(Oc2ccc(S(=O)(=O)N3CCOCC3)cc2C(N)=O)c(-n2nc3ccccc3n2)c1	0	0	41*	0
COC(=O)C[C@](O)(CCCC(C)(C)O)C(=O)O[C@@H]1C(OC)=C[C@]23CCCN2CCc2cc4c(cc2[C@H]13)OCO4	-1	3	99*	1
Clc1c(OCCN2CCOCC2)ccc2ccccc12	2	12	-49	0
CCn1c(=O)c2c(nc3n(CCc4ccccc4)c(C)cn23)n(C)c1=O	3	2	-3	0
COc1cc2cc(C#N)c(SCC(=O)Nc3cc(C)on3)nc2cc1OC	-1	31	-10	2.4*
Cc1ccc(C(=O)Nc2nc3ccccc3n2C)cc1	-3	16	41*	0
CCc1c(C(=O)N/N=C/c2ccc(N(CC)CC)cc2O)nnn1-c1nonc1N	-1	9	41*	0
O=C(NCCCN1CCCCCC1)c1cn(-c2ccc(F)cc2F)c(=O)c2ccccc12	-1	-21	2	0
CC(=O)Nc1ccc(-c2nc3ccc(C)cc3[nH]2)cc1	-3	2	10	0
